Source: ChEMBL document CHEMBL4513216, “Probing the Open Global Health Chemical Diversity Library for Multistage-Active Starting Points for Next-Generation Antimalarials” (ACS Infect Dis, 2020)
About 8,600 (12%) of roughly 69,000 compounds showed an effect of 50% or more. The entries come from a sample that favours strong results as a whole.

system: Plasmodium berghei; experiment: Screen against P. berghei liver stage (PbLuc), transformed with Luciferase, at 10uM; type: functional, HepG2; settings: tested at 10 uM

Compound | INHIBITION [%]
COC(=O)c1ccc(S(=O)(=O)N2CCC(Oc3cccnn3)CC2)cc1 | 26.6
Cc1c(OCC(=O)NCc2ccccc2)c(=O)ccn1C | 57.3
CN(C)c1no[n+]([O-])c1-c1ccccc1 | -3.19
CCc1noc(CN(CC)C(=O)CC2C(=O)NCCN2CC(C)(C)C)n1 (stereo not drawn) | 13.7
O=C(NC1CC(F)(F)C1)[C@]12COC[C@H]1CN(Cc1cccnc1)C2 | 29.4
O=C(NCCCNC(=O)C1CCC1)NCCn1cccc1 | 54.4
CN(C)c1ccc(C(O)CNS(=O)(=O)C2CC2)cc1 (stereo not drawn) | 38.1
COC[C@]12COC[C@H]1CN(Cc1ccc3c(c1)OCO3)C2 | 35.8
CC(NC(=O)N(C)Cc1ccncc1)c1cn(-c2ccccc2)nn1 (stereo not drawn) | 60.1
O=S(=O)(c1ccc(-c2cnco2)cc1)N1CCCC(O)(CO)CC1 (stereo not drawn) | -31.4
O=C(c1nc2sccn2c1-c1ncc[nH]1)N1CCCCC1 | 50.2
N[C@@H]1CC[C@H](C(=O)NCCn2cc(Cl)cn2)C1 | 60.1
O=S(=O)(c1cc(F)cc(F)c1)N1CCC(Oc2ccc(Cl)cn2)CC1 | 35.8
CN(Cc1ccsc1)C(=O)c1ccc(S(=O)(=O)NC(C)(C)C)cc1 | -61.4
O=C1CC(c2cccnc2)c2c(c(C(=O)O)cn2-c2ccc(Cl)cc2)N1 (stereo not drawn) | 20
CCc1ccc(CN2CCC3(CC2)CNC(=O)CO3)o1 | 33.7
Fc1ccc2[nH]c3c(c2c1)CCN1C(c2ccccn2)N2CCC31CC2 (stereo not drawn) | -23.4
Cc1cccc(N2CC[C@@H]3[C@@H](CO[C@H]3CNC(=O)c3ccco3)C2)n1 | -44.2
CN(CCOc1cccc(CN)c1)C1CCOCC1 | 0
CCN(Cc1noc(C2CCC2)n1)C(=O)CCc1cc2n(n1)CCNC2 | 11.9
O=C(NC1CC(F)(F)C1)[C@]12COC[C@H]1CN(Cc1ccccc1)C2 | 61.1
COc1ccc(NC(C)c2nnnn2-c2ccccc2)cc1F (stereo not drawn) | 54.3
CCN1CCN(Cc2nc(CCc3ccccc3)n[nH]2)CC1 | 56.5
CN(CCc1cccs1)C(=O)Nc1cnn(CC2CCCO2)c1 (stereo not drawn) | 6.33
CC1(C)[C@@H]2CC=C(CN3CCCn4nc(CNS(C)(=O)=O)cc4C3)[C@H]1C2 | 25.7
COc1ccc(C(=O)CNC(=O)c2nc(Cl)sc2C(C)C)cc1 | -44.2
OCCN1CC2(CCN(CC3CC3)CC2)c2ccccc21 | 26

Compound | INHIBITION [%]
CC(C)COC(C)C(=O)NCc1ccc(F)cc1 (stereo not drawn) | -27.8
c1cnc(N2CC[C@@H](N3CCOCC3)[C@@H]2Cc2ccncc2)nc1 | 60
Cc1ccc(CN(C)C(=O)CCn2c(=O)n(C)c3ccccc32)o1 | 49.7
CC(C)CNC(=O)N1CC[C@@H]2CN(Cc3cccnc3)S(=O)(=O)[C@@H]2CC1 | 32.1
O=C(c1ccoc1)N1CCC(NCc2ccccc2Cl)CC1 | 7.81
Cc1ccc(C(=O)NC(C)Cn2cccn2)c(=O)[nH]1 (stereo not drawn) | 42.6
COCCN(CCOC)C(=O)c1cnn(C)c1-n1c(C)ccc1C | 42.1
CS(=O)(=O)CCCN(CCCO)C1CCc2ccccc21 (stereo not drawn) | 21.7
CCC(c1nc(C(C)C)nn1-c1ccccn1)n1cccn1 (stereo not drawn) | 38.8
Cc1nn(C(C)C)c(C)c1NC(=O)c1ccncc1 | 26.8
O=C(c1ccoc1)N1CCC2(CCC(=O)N2Cc2ccncc2)CC1 | 43.8
Cn1cc(-c2ncc3c(c2C(=O)O)CCN(CC2CCOC2)C3)cn1 (stereo not drawn) | 17.7
Cc1nc(N)ncc1C(=O)N1CCCC(CCc2ccc(F)c(F)c2)C1 (stereo not drawn) | 38.5
CCN1C(=O)C(C#N)=C(C)/C(=C/C2=Cc3ccccc3OC2)C1=O | 51.7
CN1CCCC[C@@H]2[C@H]1[C@@H](c1ccccc1)CCN2C(=O)c1ccccn1 | 20.8
O=C(c1cscn1)N1CC[C@@H]2[C@@H]1CCN2C1CCOC1 (stereo partly drawn) | 12.6
O=C(NCC1CC1)[C@H]1C[C@H]2CN(C(=O)NCc3ccccc3)C[C@@H]1O2 | 13.6
CC(C)(C(N)=O)N1CCN(C(=O)c2ccn(-c3cccc(Cl)c3)n2)CC1 | -14.6
CN(Cc1cnn(C)c1)C(=O)c1ccnc(OC2CCC2)c1 | 46.4
CC(=O)N1CCC(c2ccnc(Nc3cncnc3)n2)C1 (stereo not drawn) | 42.6
Cc1cc(CN2CCC(O)(Cn3ccc4ncccc43)CC2)c(C)s1 | 23.2
O=C1CN(c2cc(-c3ccccc3F)nc3ccnn23)CCCN1 | 6.11
CCn1cc(NC(=O)NCCc2ccc3c(c2)OCCO3)cn1 | -27.8
Cc1cccc(CO[C@@H]2CC[C@H]3[C@H]2OCCN3Cc2ccsc2)n1 | 16.6
Cc1nc(CN2CCOC(Cn3cccn3)C2)nc2ccccc12 (stereo not drawn) | -31.8
CCOC(=O)c1cccc(N2CCCC3(CCC(=O)N(C4CC4)C3)C2)n1 (stereo not drawn) | 28.7
